# Compounds with a hit are over-represented: about 1.1% of the library has one in this group of screens.
# OPRM1-OPRD1 inv = mu-delta opioid heterodimer inverse agonism; P35372+P41143; cell-based MOR-DOR heterodimer luminescence; inhibition, % at 9.3 µM; AID 504357; 0.21% of 340,000 active; in the data active means inhibition above about 22%, passing the limit was not always enough;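 further: 0% = cells with DMSO and 100% = wells without cells with DMSO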
# OPRM1-OPRD1 ag = agonists of human mu-delta opioid receptor heterodimerization; P35372+P41143; cells, OPRM1-OPRD1 heterodimerization, luminescence; activation, % at 9.3 µM; 0.3% of 340,000 active; AID 504326; in the data active means activation above about 18%;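 further: 0% = vehicle-treated cells and 100% = reference agonist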
# HTR5A ag = activates human HTR5A in OPRM1-OPRD1 agonist counter-screen | HTR5A agonist assay, luminescence, cell-based | activation, % at 9.3 µM | 0.61% of 340,000 active | AID 504692; in the data active means activation mostly above about 9.5%, no sharp cut-off; inactive means mostly below about 7.6%;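 further: 0% = cells with vehicle only and 100% = reference agonist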
# Target sequence (P47898 whole entry, looked up): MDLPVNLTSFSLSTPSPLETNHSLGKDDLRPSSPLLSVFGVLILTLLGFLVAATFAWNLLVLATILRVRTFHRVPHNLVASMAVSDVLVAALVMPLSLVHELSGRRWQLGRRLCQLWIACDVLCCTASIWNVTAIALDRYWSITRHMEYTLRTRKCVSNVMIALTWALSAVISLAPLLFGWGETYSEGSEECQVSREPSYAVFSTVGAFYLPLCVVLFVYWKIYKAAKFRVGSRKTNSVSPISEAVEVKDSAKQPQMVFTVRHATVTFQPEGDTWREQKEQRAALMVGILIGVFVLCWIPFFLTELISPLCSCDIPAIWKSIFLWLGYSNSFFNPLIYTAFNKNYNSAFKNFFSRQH
# HTR5A inv ag = HTR5A inverse agonism, opioid heterodimer counter-screen | AID 504634 | HTR5A cell line, luminescence | 0.083% of 340,000 active | P47898 | inhibition, % at 9.3 µM; in the data active means inhibition mostly above about 23%, no sharp cut-off; inactive means mostly below about 18%;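 further: 0% = cells with DMSO and 100% = no-cell wells with DMSO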
# Starred values were filed as active, the others as inactive.
SMILES,OPRM1-OPRD1 inv,OPRM1-OPRD1 ag,HTR5A ag,HTR5A inv ag
CCCCN(CCCC)S(=O)(=O)c1ccc2[nH]c(=O)[nH]c2c1,7,-1,4,-10
Cc1ccc(NC(=O)COc2ccc(Br)cn2)cc1,2,0,0,1
CCN1CCc2c(sc(NC(=O)Cc3ccccc3)c2C(N)=O)C1,14,-3,2,-2
CCC(C)NC(=O)Cn1cnc2sc(C)c(S(=O)(=O)N3CCN(c4ccccc4OC)CC3)c2c1=O (stereo unspecified),-15,2,1,-10
COc1ccc(C2CC(=O)C(C3NCCc4ccccc43)=C(O)C2n2cncn2)cc1 (stereo unspecified),-3,1,11*,-30
COc1ccc(C2C(C#N)=C(N)Oc3c2c(C)nn3-c2ccccc2)cc1Cn1nc(C)c([N+](=O)[O-])c1C (stereo unspecified),-2,0,14*,-40
CCCC1CCC(=NNS(=O)(=O)c2ccc(C)c([N+](=O)[O-])c2)CC1 (stereo unspecified),-7,1,13*,-45
CCCSc1cc(NCCOC(=O)CCC)c([N+](=O)[O-])c2nonc12,9,-2,1,-25
COc1ccc(S(=O)(=O)N2CCCCC2)cc1NC(=O)Cc1ccsc1,-4,1,-3,3
CC(C)[C@H](NC(=O)OCc1ccccc1)C(=O)NCc1ccccc1,7,-1,12*,-32
N/C(Cc1ccc(Cl)cc1)=N\OC(=O)c1ccc2ccccc2c1,-160,27*,34*,-81
Cn1cnnc1SCC(=O)Nc1ncc([N+](=O)[O-])s1,9,-2,0,1
COc1cccc(-c2c(C(=O)N/N=C/c3ccc(C)o3)nnn2-c2nonc2N)c1,21,-4,0,1
O=C(NNc1nc2cc3c(cc2s1)OCO3)c1cccc(F)c1,-2,0,12,-33
CCn1c(N2CCN(C(=S)NCC(C)C)CC2)nc2ccccc21,-1,0,6,-10
COc1ccc(-c2ccc(SCC(=O)N3CCCC3)nn2)cc1OC,0,0,11*,-20
N#CCC(=O)Nc1ccc(C(=O)OCC(=O)C23CC4CC(CC(C4)C2)C3)cc1,-10,2,1,-19
CS(=O)(=O)N1CCN(c2ccc(NC(=O)c3ccc(-c4ccc(Cl)cc4)o3)cc2)CC1,-55,10,12*,-39
CCCCOC(=O)Nc1ccc(N2CCCCC2)cc1,-10,2,9.6*,6
Cc1ccc(C2Nc3ccccc3NC3=C2C(=O)CC(C)(C)C3)c(O)c1 (stereo unspecified),7,-2,1,-4
CC1(c2nnc(Cc3ccccc3)o2)CC(c2c(Cl)cccc2Cl)=NO1 (stereo unspecified),4,-1,7,-5
O=C(CCc1ccccc1Cl)NC1CCCN(c2ccc(C(F)(F)F)cn2)C1 (stereo unspecified),-16,3,-3,-43
Cn1c(=O)c([N+](=O)[O-])c(Cl)c2ccccc21,37*,-8,-5,13
Cc1nc(NC(=O)c2ccc(Br)o2)ccc1Br,-8,2,11,-27
Cc1ncc(CO)c2c1Oc1nc(-c3ccccc3F)nc(SCC(=O)N(C)c3ccccc3)c1C2,-103,20*,12*,-5
SMILES,OPRM1-OPRD1 inv,OPRM1-OPRD1 ag,HTR5A ag,HTR5A inv ag
Cc1cccc(-c2noc(CCCC(=O)N3CCOCC3)n2)c1,13,-2,9.8*,-2
CCCCN(Cc1ccco1)C(=O)c1cc2c(=O)[nH]c3ccc(C)cc3c2s1,-108,20*,16*,-47
CCS(=O)(=O)N1Cc2ccccc2CC1C(=O)N(C)CC(=O)Nc1cccc(F)c1 (stereo unspecified),6,-1,9.9*,12
O=C(Cc1ccccc1F)Nc1ccc2c(c1)CCC2,-3,0,9.6*,-26
CCOC(=O)c1cc(CNC(=O)c2c(C)oc3c2CCCC3)c(C)o1,-6,1,11*,-3
O=C(O)CCc1ccc(-c2ccccc2)n1Cc1ccco1,-1,0,9.7*,-7
CCOC(=O)c1c(NC(=O)CC(C)C)sc(C(C)=O)c1C,-32,6,5,-27
CCOc1cc(/C=C2\C(=O)N(Cc3ccc(C)cc3)C(C)=C2C(=O)OC)ccc1O,-10,2,16*,-40
CCOC(=O)C1CCN(CC(O)COCc2ccc(Cl)cc2)CC1 (stereo unspecified),15,-3,12*,-44
O=C(COC(=O)c1cccnc1)Nc1ccccc1,12,-3,3,-8
Nc1ccc2nn(-c3ccccc3)nc2c1,-51,10,12*,-31
O=C1CC(c2cccc(Cl)c2)Cc2nc(N3CCOCC3)ncc21 (stereo unspecified),2,0,13*,13
Cc1ccc(NC(=O)Cn2c(O)c(N=NC(N)=O)c3ccccc32)cc1,15,-3,1,-4
Cc1ccc2nc(N3CCN(S(=O)(=O)c4ccc(C)c(Cl)c4)CC3)c(C#N)cc2c1,4,-1,-4,19
COc1ccc(-c2sc3ccc(N4CCOCC4)cc3c2C#CCO)cc1,-26,4,3,6
COc1cc(C(=O)NC(=S)Nc2cccc3nc(C)ccc23)cc(OC)c1OC,-135,27*,30*,-59
O=C(CCN1C(=O)/C(=C/c2ccccc2F)SC1=S)NCCCN1CCOCC1,1,0,13*,-5
CCC(CC)C(=O)c1c[nH]c(C(=O)NCc2ccccn2)c1,-5,1,9.1*,-23
CCC1=[N+](CC(=O)c2ccc(Br)cc2)CCn2c(C)ccc21,-1,0,12*,-3
COc1c(Cl)cc(Cl)cc1/C=N/NC(=O)c1nnn(-c2nonc2N)c1CN1CCC(C)CC1,-12,2,11*,-19
CCCCn1c(=N)n(CC(O)COc2ccc(C)cc2)c2ccccc21 (stereo unspecified),-25,5,1,-2
COC(=O)c1cc2c(s1)CS(=O)C2 (stereo unspecified),5,-1,12*,7
O=C(N/C(=C/c1ccccc1Cl)C(=O)N1CCCC1)c1ccccc1,-1,0,14*,3
CCCN(CC(=O)Nc1ccccc1C)C(=O)COC(=O)c1cnc(C)cn1,-4,1,10*,-28
Cc1cc(SCC(=O)N(C)c2c(N)n(Cc3ccccc3)c(=O)[nH]c2=O)nc2ccccc12,9,-2,0,22
Clc1ccccc1/C=N/NC1=Nc2cccc3cccc1c23,-77,11,12*,-15
COc1ccccc1NC(=O)Nc1nnc(C(C)c2ccccc2)s1 (stereo unspecified),-19,4,12*,-42
CN(C)c1ccc(C(=O)NCC2CCCO2)cc1 (stereo unspecified),-15,2,4,16
O=[N+]([O-])c1ccc(N2CCc3ccccc3C2)cc1,9,-2,-5,-19
Cc1nc2cc(C(F)(F)F)ccc2n1C1CCN(CC(=O)N2CCOCC2)CC1,9,-2,9.0*,0

# Screening data: PubChem BioAssay, The Scripps Research Institute Molecular Screening Center
